# Laboratory results reported in PubChem BioAssay (NCATS).
# Records with an inconclusive call do not appear. Values without a mark were called inactive. The source made the active and inactive calls. Unless noted, the call rests on the fitted dose curve; in most records, active means well fitted curve in the direction sought with a large enough effect in the repeat runs; inconclusive means weak or mixed curves; inactive means no such curve, though single readings can be large; an effect the other way counts as inactive or inconclusive.
# Columns and labels:
# [1] = molecular target: Cytochrome P450 2D6 (Homo sapiens) (UniProt P10635); experiment: Cytochrome P450 family 2 subfamily D member 6 (CYP2D6) small molecule antagonists: luciferase biochemical (cell-free) qHTS assay (AID 1645840); further: nearly all actives have a fitted effect of over 55% in size; further: potency means the concentration at half of the fitted maximal effect
# Summary of the method: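 P450-Glo CYP2D6 system: proluciferin substrate converted by enzyme to luciferin, read by luminescence proportional to activity. Enzyme-substrate mix with compound 10 min at room temperature, then NADPH regeneration 1 h before detection reagent.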
# [2] = molecular target: Cytochrome P450 2C9 (Homo sapiens) (UniProt P11712); experiment: Cytochrome P450 family 2 subfamily C member 9 (CYP2C9) small molecule antagonists: luciferase biochemical (cell-free) qHTS assay (AID 1645842); further: nearly all actives have a fitted effect of over 55% in size; further: potency means the concentration at half of the fitted maximal effect
# Summary of the method: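 P450-Glo CYP2C9 system: proluciferin substrate with enzyme in mix containing 0.4% BSA, 10 min at room temperature, then NADPH regeneration solution added and incubated 1 h at 37C. Detection reagent stopped reaction; luminescence read after 20 min as RLU.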
# [3] = molecular target: Rap guanine nucleotide exchange factor 3 (Homo sapiens) (UniProt O95398); experiment: Confirmatory qHTS for antagonist of cAMP-regulated guanine nucleotide exchange factor 3 (EPAC1) (AID 1645880; active means well fitted curve in the direction sought with a large enough effect; an effect the other way counts as inactive or inconclusive; further: nearly all actives have a fitted effect of over 55% in size; further: potency means the concentration at half of the fitted maximal effect)
# Summary of the method: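 Released BODIPY-GDP fluoresces less than Rap1-bound BODIPY-GDP; the signal is followed at 480/540 nm at 5-min intervals over 30 min, after 5 min at room temperature. Reactions contain 100 nM EPAC1, 250 nM RAP1B-BODIPY-GDP and 50 uM GDP; results are normalized to ATA and DMSO.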
# [4] = molecular target: Rap guanine nucleotide exchange factor 3 (Homo sapiens) (UniProt O95398); experiment: Confirmatory qHTS for agonist of cAMP-regulated guanine nucleotide exchange factor 3 (EPAC1) (AID 1645881; active means well fitted curve in the direction sought with a large enough effect; an effect the other way counts as inactive or inconclusive;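 further: EPAC1 catalysed release of BODIPY-GDP from Rap1B seen as fluorescence loss; nearly all actives have a fitted effect of over 75% in size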)
# [5] = molecular target: Rap guanine nucleotide exchange factor 4 (Homo sapiens) (UniProt Q8WZA2); experiment: Confirmatory qHTS for antagonist of cAMP-regulated guanine nucleotide exchange factor 4 (EPAC2) (AID 1645885; active means well fitted curve in the direction sought with a large enough effect; an effect the other way counts as inactive or inconclusive; further: nearly all actives have a fitted effect of over 25% in size)
# [6] = molecular target: Rap guanine nucleotide exchange factor 3 (Homo sapiens) (UniProt O95398); experiment: Counterscreen qHTS for antagonist of cAMP-regulated guanine nucleotide exchange factor 3 (EPAC1) (AID 1645888; active means well fitted curve in the direction sought with a large enough effect; an effect the other way counts as inactive or inconclusive)
# Summary of the method: (§1)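 Rap1B-BODIPY-GDP 250 nM + GDP 50 uM; cpds 7-pt, final 9.74 nM–152 uM (activator mode) or from 7.32 nM upwards (inhibitor mode); RT; FI 480/540 nm at 5 and 30 min, then ± cAMP, reread.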
# [7] = molecular target: Rap guanine nucleotide exchange factor 3 (Homo sapiens) (UniProt O95398); experiment: Counterscreen qHTS for agonist of cAMP-regulated guanine nucleotide exchange factor 3 (EPAC1) (AID 1645889; active means well fitted curve in the direction sought with a large enough effect; an effect the other way counts as inactive or inconclusive; further: nearly all actives have a fitted effect of over 40% in size)
# Summary of the method: as §1
# [8] = molecular target: Glutathione peroxidase 1 (Homo sapiens) (UniProt P07203); experiment: Primary qHTS Assay for Inhibitors of Recombinant Selenoprotein Glutathione Peroxidase 1 (GPX1) (AID 1845191; active means well fitted curve in the direction sought with a large enough effect; an effect the other way counts as inactive or inconclusive; further: nearly all actives have a fitted effect of over 65% in size)
# Summary of the method: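 NADPH consumption tracked by fluorescence at 340/450 nm between t=0 and t=15 min, room temperature. Final mix: 10 nM GPX1, 100 nM glutathione reductase, 1 mM GSH, 0.5 mM NADPH, 0.5 mM cumene hydroperoxide, 0.01% BSA; 30 min compound–enzyme preincubation.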
# [9] = molecular target: Phospholipid hydroperoxide glutathione peroxidase GPX4 (Homo sapiens) (UniProt P36969); experiment: Primary qHTS Assay for Inhibitors of Recombinant Selenoprotein Glutathione Peroxidase 4 (GPX4) (AID 1845192; active means well fitted curve in the direction sought with a large enough effect; an effect the other way counts as inactive or inconclusive; further: nearly all actives have a fitted effect of over 65% in size)
# Summary of the method: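 NADPH consumption followed by fluorescence at 340/450 nm, t=0 and after 15 min at room temperature. Reaction started with cumene hydroperoxide (0.5 mM final) after 30 min compound–GPX4 preincubation; final 200 nM GPX4, 100 nM GR, 1 mM GSH, 0.5 mM NADPH.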
# [10] = molecular target: Rap guanine nucleotide exchange factor 4 (Homo sapiens) (UniProt Q8WZA2); experiment: Confirmatory qHTS for agonist of cAMP-regulated guanine nucleotide exchange factor 4 (EPAC2) (AID 1645884; active means well fitted curve in the direction sought with a large enough effect; an effect the other way counts as inactive or inconclusive;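 further: nucleotide exchange releases bodipy-GDP from Rap1 and this lowers its fluorescence; nearly all actives have a fitted effect of over 65% in size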)
# Sequence of Cytochrome P450 2D6 (Homo sapiens) (P10635 whole entry, looked up): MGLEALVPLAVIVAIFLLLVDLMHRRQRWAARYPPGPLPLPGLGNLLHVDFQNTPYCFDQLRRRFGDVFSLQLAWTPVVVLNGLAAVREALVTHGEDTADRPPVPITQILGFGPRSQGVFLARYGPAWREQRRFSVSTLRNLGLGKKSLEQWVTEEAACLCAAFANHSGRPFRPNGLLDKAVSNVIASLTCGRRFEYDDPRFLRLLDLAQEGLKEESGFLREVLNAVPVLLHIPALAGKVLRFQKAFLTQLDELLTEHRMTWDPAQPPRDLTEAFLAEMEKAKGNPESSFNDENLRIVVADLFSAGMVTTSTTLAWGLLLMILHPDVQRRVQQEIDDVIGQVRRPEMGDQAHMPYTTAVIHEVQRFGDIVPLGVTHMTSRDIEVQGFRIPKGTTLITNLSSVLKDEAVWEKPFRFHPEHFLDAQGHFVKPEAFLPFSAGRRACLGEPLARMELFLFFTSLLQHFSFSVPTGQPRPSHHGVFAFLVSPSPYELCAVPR
# Sequence of Rap guanine nucleotide exchange factor 3 (Homo sapiens) (O95398 whole entry, looked up): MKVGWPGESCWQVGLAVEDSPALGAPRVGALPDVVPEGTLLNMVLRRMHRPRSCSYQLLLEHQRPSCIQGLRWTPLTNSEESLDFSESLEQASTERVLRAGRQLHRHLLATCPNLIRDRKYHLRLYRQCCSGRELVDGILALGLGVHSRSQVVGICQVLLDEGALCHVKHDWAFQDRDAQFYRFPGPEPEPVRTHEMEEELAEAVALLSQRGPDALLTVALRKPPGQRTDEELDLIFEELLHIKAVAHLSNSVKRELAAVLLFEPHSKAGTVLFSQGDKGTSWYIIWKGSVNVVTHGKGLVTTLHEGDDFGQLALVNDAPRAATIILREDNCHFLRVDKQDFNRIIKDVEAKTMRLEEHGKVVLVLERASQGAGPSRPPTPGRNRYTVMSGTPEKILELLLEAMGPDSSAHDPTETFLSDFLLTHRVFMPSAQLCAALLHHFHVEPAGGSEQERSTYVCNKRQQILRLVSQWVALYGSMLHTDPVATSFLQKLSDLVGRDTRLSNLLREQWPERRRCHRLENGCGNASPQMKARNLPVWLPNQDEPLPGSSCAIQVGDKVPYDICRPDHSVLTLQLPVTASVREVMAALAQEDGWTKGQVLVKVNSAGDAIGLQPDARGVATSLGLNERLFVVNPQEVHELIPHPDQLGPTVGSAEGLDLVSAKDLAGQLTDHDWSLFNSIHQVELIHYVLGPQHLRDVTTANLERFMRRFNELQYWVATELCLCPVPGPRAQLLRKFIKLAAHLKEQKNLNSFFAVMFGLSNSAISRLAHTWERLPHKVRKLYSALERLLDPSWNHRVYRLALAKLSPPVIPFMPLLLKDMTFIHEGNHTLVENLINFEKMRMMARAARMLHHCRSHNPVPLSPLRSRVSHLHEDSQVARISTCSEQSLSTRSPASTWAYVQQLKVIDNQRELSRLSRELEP
# Sequence of Rap guanine nucleotide exchange factor 4 (Homo sapiens) (Q8WZA2 whole entry, looked up): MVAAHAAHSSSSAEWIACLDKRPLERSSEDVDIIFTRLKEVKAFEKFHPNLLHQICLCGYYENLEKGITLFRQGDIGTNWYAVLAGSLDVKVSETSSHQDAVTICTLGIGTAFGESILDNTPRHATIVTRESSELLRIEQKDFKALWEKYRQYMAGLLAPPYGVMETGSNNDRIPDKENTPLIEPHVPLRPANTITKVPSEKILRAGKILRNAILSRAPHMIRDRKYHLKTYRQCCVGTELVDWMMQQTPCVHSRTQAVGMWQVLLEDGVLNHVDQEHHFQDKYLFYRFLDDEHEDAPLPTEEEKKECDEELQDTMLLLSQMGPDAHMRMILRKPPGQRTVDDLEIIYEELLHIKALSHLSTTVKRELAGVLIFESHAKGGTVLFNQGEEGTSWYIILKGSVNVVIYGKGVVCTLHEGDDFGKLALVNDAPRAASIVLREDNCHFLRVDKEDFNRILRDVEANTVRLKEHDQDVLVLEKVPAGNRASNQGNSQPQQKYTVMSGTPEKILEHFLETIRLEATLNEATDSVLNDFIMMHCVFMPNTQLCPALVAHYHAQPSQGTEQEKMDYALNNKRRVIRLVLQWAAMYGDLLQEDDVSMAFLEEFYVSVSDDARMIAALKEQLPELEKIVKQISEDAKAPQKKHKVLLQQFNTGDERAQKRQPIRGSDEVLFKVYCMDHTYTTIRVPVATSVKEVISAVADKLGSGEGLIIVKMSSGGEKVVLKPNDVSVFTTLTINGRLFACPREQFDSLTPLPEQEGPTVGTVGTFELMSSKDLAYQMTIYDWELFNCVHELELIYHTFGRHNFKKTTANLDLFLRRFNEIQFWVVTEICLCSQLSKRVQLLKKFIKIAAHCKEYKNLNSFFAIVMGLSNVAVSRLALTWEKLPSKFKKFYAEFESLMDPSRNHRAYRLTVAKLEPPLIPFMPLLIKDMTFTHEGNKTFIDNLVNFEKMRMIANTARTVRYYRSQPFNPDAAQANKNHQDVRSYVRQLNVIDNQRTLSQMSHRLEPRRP
# Sequence of Cytochrome P450 2C9 (Homo sapiens) (P11712 whole entry, looked up): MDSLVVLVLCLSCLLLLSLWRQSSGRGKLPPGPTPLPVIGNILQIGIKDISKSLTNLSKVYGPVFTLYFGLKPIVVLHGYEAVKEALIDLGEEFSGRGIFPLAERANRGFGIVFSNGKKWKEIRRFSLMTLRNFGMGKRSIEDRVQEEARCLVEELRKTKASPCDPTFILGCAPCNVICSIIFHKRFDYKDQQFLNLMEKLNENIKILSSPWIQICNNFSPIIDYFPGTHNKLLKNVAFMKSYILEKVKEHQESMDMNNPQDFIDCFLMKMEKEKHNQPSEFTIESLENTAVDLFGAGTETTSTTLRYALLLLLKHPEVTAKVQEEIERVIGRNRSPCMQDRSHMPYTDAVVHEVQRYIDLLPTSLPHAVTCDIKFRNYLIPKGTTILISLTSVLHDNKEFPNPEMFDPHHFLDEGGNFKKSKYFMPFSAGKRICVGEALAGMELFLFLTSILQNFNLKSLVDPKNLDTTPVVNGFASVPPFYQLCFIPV
# Sequence of Glutathione peroxidase 1 (Homo sapiens) (P07203 whole entry, looked up): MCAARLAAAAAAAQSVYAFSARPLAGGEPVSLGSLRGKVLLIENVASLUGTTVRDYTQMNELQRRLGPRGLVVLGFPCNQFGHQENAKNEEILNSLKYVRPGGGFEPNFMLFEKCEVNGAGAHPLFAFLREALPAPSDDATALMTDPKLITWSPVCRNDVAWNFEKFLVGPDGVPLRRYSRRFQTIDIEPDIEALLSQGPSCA
# Sequence of Phospholipid hydroperoxide glutathione peroxidase GPX4 (Homo sapiens) (P36969 whole entry, looked up): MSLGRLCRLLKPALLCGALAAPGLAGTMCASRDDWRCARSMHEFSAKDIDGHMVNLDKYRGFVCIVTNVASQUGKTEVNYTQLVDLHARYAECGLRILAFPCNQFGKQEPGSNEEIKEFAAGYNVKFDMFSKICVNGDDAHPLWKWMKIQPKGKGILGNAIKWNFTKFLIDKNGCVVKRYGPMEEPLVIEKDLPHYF
structure (smiles),measurement,setting,value
Cc1cc(Cl)ccc1NC(=O)CCCn1nc(C)c2c(C)n(-c3ccccc3)nc2c1=O,Potency,[1],inactive
same,Potency,[2],13.5 µM (active)
COc1ccc(Cn2ccnc2SCC(=O)Nc2nc3ccccc3s2)cc1,Potency,[1],9.52 µM (active)
same,Potency,[2],2.39 µM (active)
COc1ccccc1NC(=O)c1oc2ccccc2c1NC(=O)c1ccccc1C(F)(F)F,Potency,[1],inactive
same,Potency,[2],2.68 µM (active)
O=C(NC1CCCCC1)c1ccc(CSc2nc3cccnc3n2Cc2ccccc2F)cc1,Potency,[1],9.52 µM (active)
same,Potency,[2],0.338 µM (active)
O=C(CSc1nc(-c2ccc(F)cc2)[nH]c1-c1ccc(F)cc1)Nc1ccc2c(c1)OCO2,Potency,[1],2.13 µM (active)
same,Potency,[2],0.849 µM (active)
COc1ccc(-n2ccn(CC(=O)Nc3ccc(C)c(C)c3)c(=O)c2=O)cc1OC,Potency,[1],inactive
same,Potency,[2],inactive
COc1ccccc1C(=O)Oc1ccc(C(c2c(C)[nH][nH]c2=O)c2c(C)[nH][nH]c2=O)cc1,Potency,[1],inactive
same,Potency,[2],10.7 µM (active)
CCc1ccc(-n2c(SCc3cccc(F)c3)nc3[nH]ncc3c2=O)cc1,Potency,[1],12 µM (active)
same,Potency,[2],12 µM (active)
Cc1oc(-c2ccccc2F)nc1Cn1c(SCc2ccccc2F)nc2ccncc21,Potency,[1],12 µM (active)
same,Potency,[2],9.52 µM (active)
COc1cc(C(c2c(C)[nH][nH]c2=O)c2c(C)[nH][nH]c2=O)ccc1OC(=O)c1ccccc1OC,Potency,[1],inactive
same,Potency,[2],8.49 µM (active)
Cc1ccc(NC(=O)Cn2c(=O)n(CCC(=O)N3CCc4ccccc4C3)c(=O)c3ccccc32)c(C)c1,Potency,[1],inactive
same,Potency,[2],0.338 µM (active)
CC(C)c1ccc(Nc2c(-c3ccccn3)nc3ccccn23)cc1,Potency,[1],26.8 µM (active)
same,Potency,[2],1.2 µM (active)
CC1(C#N)CCN(c2c(C(=O)N3CCN(S(C)(=O)=O)CC3)cnc3ccc(F)cc23)CC1,Potency,[1],inactive
same,Potency,[2],inactive
Cc1ccc(NC(=O)Cn2c(=O)n(CCC(=O)NCc3ccc4c(c3)OCO4)c(=O)c3sccc32)c(C)c1,Potency,[1],1.69 µM (active)
same,Potency,[2],2.13 µM (active)
Cc1ccc(C(=O)c2cn(CC(=O)Nc3ccc4c(c3)OCCO4)c3nc(C)ccc3c2=O)cc1,Potency,[1],inactive
same,Potency,[2],9.52 µM (active)
C[C@H]1[C@@H](OC(=O)CCC(=O)O)O[C@@H]2O[C@]3(C)CC[C@H]4[C@H](C)CC[C@@H]1[C@@]24OO3,Potency,[1],inactive
same,Potency,[2],inactive
CCCCCCCCCCCCCCCC(=O)OC[C@H](O)[C@H]1OC(=O)C(=O)C1O (some centres not stated),Potency,[1],inactive
same,Potency,[2],26.8 µM (active)
CC1=C(C(=O)Nc2cccc(C(N)=O)c2)C(c2ccccc2Cl)N=C(Nc2nc3ccccc3o2)N1 (configuration not stated),Potency,[1],8.49 µM (active)
same,Potency,[2],0.19 µM (active)
Cc1ccc(NC(=O)CSc2nc3ccccc3c3nc(CCn4cncc4C)nn23)cc1F,Potency,[1],3.79 µM (active)
same,Potency,[2],0.536 µM (active)
Cc1cccc(Cn2c(SCc3ccc(C(=O)N4CCC(C)CC4)cc3)nc3ccncc32)c1,Potency,[1],4.77 µM (active)
same,Potency,[2],4.77 µM (active)
Cc1c(Cl)cccc1NC(=O)Cn1cc(C(=O)C2CCCCC2)c2ccccc21,Potency,[1],5.35 µM (active)
same,Potency,[2],2.13 µM (active)
CCOC(=O)N1CCc2c(sc3c2c(=O)n(Cc2ccccc2)c(=O)n3CC(=O)Nc2cccc(C)c2)C1,Potency,[1],1.51 µM (active)
same,Potency,[2],4.25 µM (active)
COc1ccccc1OCCn1c(NC(=O)c2ccccc2Cl)nc2ccccc21,Potency,[1],inactive
same,Potency,[2],3.79 µM (active)
Cc1cccc(NC(=O)CSc2nc3ccccc3c3nc(CCn4cncc4C)nn23)c1,Potency,[1],3.01 µM (active)
same,Potency,[2],1.51 µM (active)
Cc1ccc(-n2c(SCc3ccccc3F)nc3[nH]ncc3c2=O)cc1C,Potency,[1],16.9 µM (active)
same,Potency,[2],13.5 µM (active)
CC(C)c1ccc(-n2ncc3c(=O)n(CC(=O)Nc4cc(F)ccc4Cl)cnc32)cc1,Potency,[1],inactive
same,Potency,[2],3.79 µM (active)
CC1=C(C(=O)Nc2cccc(-c3cn[nH]c3)c2)C(c2ccccc2Cl)N=C(Nc2nc3ccccc3o2)N1 (configuration not stated),Potency,[1],21.3 µM (active)
same,Potency,[2],1.07 µM (active)
COc1ccc(-n2nc3c(N4CCCC(C(=O)NCc5cccc(F)c5)C4)nnc(C)c3c2C)cc1 (configuration not stated),Potency,[1],1.69 µM (active)
same,Potency,[2],8.49 µM (active)
COc1ccc(C(C#N)C(C)C)cc1OC (configuration not stated),Potency,[1],inactive
same,Potency,[2],inactive
Cc1ncc(Cl)cc1NCc1ccc(C(=O)N[C@@H](CC2CCCC2)C(=O)NC2CC2)s1,Potency,[1],15.1 µM (active)
same,Potency,[2],8.49 µM (active)
Cc1cccn2c(=O)cc(CSc3nnc(NC(=O)COc4ccccc4)s3)nc12,Potency,[1],inactive
same,Potency,[2],6.74 µM (active)
same,Potency,[3],67.5 µM (active)
same,Potency,[4],inactive
same,Potency,[5],inactive
same,Potency,[6],inactive
same,Potency,[7],inactive
Cc1ccc2nc(NC(=O)CSc3nccn3Cc3ccccc3)sc2c1,Potency,[1],8.49 µM (active)
same,Potency,[2],9.52 µM (active)
CC1(C#N)CCN(c2c(C(=O)N3CCN(C(=O)C4CC4)CC3)cnc3c(F)cc(F)cc23)CC1,Potency,[1],inactive
same,Potency,[2],12 µM (active)
CCn1cc2nc(SCC(=O)Nc3ccc(OC)c(OC)c3)n(Cc3ccc(Cl)cc3)c(=O)c2n1,Potency,[1],9.52 µM (active)
same,Potency,[2],3.79 µM (active)
Cc1ccc(Cn2c(Cc3ccccc3)nc3ccccc32)cc1,Potency,[1],10.7 µM (active)
same,Potency,[2],13.5 µM (active)
same,Potency,[3],inactive
same,Potency,[4],inactive
same,Potency,[5],inactive
same,Potency,[6],inactive
same,Potency,[7],inactive
COc1ccc(C(=O)Oc2ccc(C(c3c(C)[nH][nH]c3=O)c3c(C)[nH][nH]c3=O)cc2)cc1,Potency,[1],inactive
same,Potency,[2],10.7 µM (active)
CC(C)[C@H]1CC[C@H](C)C[C@H]1O,Potency,[1],inactive
same,Potency,[2],inactive
same,Potency,[8],inactive
same,Potency,[9],inactive
COc1ccc(CC2c3cc(OC)c(OC)cc3CCN2CCC(=O)OCCCCCOC(=O)CCN2CCc3cc(OC)c(OC)cc3C2Cc2ccc(OC)c(OC)c2)cc1OC (configuration not stated),Potency,[1],inactive
same,Potency,[2],21.3 µM (active)
Oc1cccc(C(Nc2ccccn2)c2ccc3cccnc3c2O)c1Cl (configuration not stated),Potency,[1],13.5 µM (active)
same,Potency,[2],10.7 µM (active)
same,Potency,[3],inactive
same,Potency,[4],inactive
same,Potency,[10],inactive
same,Potency,[5],inactive
same,Potency,[6],inactive
C#C[C@]1(O)CC[C@@H]2[C@@H]3CCC4=CCCC[C@@H]4[C@H]3C(=C)C[C@@]21CC,Potency,[1],inactive
same,Potency,[2],3.38 µM (active)
same,Potency,[8],inactive
COC(=O)c1c(SCC(=O)Nc2cc(C)cc(C)c2)[nH]c2ccccc2c1=O,Potency,[1],inactive
same,Potency,[2],21.3 µM (active)
CCc1ccc(C2=CC(c3cccc(C)c3)n3c(nc4ccccc43)N2)cc1 (configuration not stated),Potency,[1],9.52 µM (active)
same,Potency,[2],6.01 µM (active)
